Efa HMGR inh: inhibitors of E. faecalis class II HMGR, primary screen, biochemical, Enterococcus faecalis; HMG-CoA reductase (Enterococcus faecalis, mvaE); purified E. faecalis HMGR, NADPH absorbance 340 nm kinetic; inhibition, % at 10 µM; 0.41% of 190,000 active;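 active = inhibition above a set limit, the median over all tested compounds plus 3 SD, cut at about 9.5% in these data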;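 also: enzyme runs in reverse so mevalonate oxidation gives rising NADPH absorbance; 0% = complete reaction with DMSO and 100% = background rate lacking mevalonate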
EP2 antag: human EP2 receptor antagonists, primary screen, TR-FRET cAMP, C6 glioma cells | Prostaglandin E2 receptor EP2 subtype (Homo sapiens), P43116 | C6 glioma cells expressing human EP2; cells stimulated with saturating PGE2 | inhibition, % at 25 µM | 0.52% of 260,000 active;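 active = percent inhibition above 40 after rounding to a whole number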;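 also: rat C6 glioma host cells with rolipram phosphodiesterase inhibitor present; the protocol text gives 20 µM as final concentration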
Target sequence (P43116 whole entry, looked up): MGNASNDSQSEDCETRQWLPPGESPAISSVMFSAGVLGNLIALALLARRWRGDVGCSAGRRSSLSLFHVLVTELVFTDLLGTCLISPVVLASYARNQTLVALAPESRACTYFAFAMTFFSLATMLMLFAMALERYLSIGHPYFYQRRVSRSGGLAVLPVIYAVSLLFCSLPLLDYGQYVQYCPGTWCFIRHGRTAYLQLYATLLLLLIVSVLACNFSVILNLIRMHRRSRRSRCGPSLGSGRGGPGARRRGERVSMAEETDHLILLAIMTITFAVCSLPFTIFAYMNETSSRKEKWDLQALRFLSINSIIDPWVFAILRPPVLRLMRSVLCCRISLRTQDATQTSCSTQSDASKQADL
Calpain2 inh: inhibitors of pig calpain II, primary screen, biochemical, fluorogenic peptide substrate, 1536-well. inhibition, % at 16 µM. 0.37% of 220,000 active. purified calpain II, 30 min;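 active = inhibition above about 50%, limit read from the data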
EP2 mod: EP2 receptor modulators, cAMP readout, primary screen, cell-based, HTRF cAMP, PGE2 stimulation. 0.83% of 260,000 active. induction, % at 25 µM. AID 940, 2007. EP2-expressing cells, cAMP HTRF FRET, PGE2 co-stimulation. Prostaglandin E2 receptor EP2 subtype (Homo sapiens), P43116;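 active = compounds whose cAMP rise, as percent of the full-agonist control response, exceeds 60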;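 also: rat C6 glioma line stably carrying human EP2 under a CMV promoter; the protocol text gives 20 µM as final concentration; 100% = response of wells given 1 µM PGE2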
Furin inhibitor: human furin inhibitors, primary screen, biochemical, fluorescence intensity; P09958; purified furin, fluorogenic substrate cleavage; inhibition, % at 20 µM or 30 µM; 0.061% of 220,000 active; in the data active = inhibition above about 25%
* hit, by the source's call; i = inactive; nt = no result shown. An excerpt weighted towards active compounds, which were near 1.9% of everything screened.

SMILES	Efa HMGR inh	EP2 antag	Calpain2 inh	EP2 mod	Furin inhibitor
COc1ccccc1NC(=S)N1CCC(NC(=O)c2ccc(F)cc2)CC1	nt	7	nt	-13	nt
CC(=O)c1cccc(Nc2nc(-c3ccc(O)cc3O)cs2)c1	nt	70*	nt	-136	nt
Fc1cccc(Cl)c1CSc1ccc(-c2cccnc2)nn1	-5	4	64*	30	1
Cn1cnc([N+](=O)[O-])c1Sc1nc(N)nc2c1ncn2Cc1ccccc1	nt	53*	nt	7	nt
CC(C)(C)c1[nH]ncc1CN1CCN(S(=O)(=O)N2CCOCC2)CC1	nt	7	nt	-31	nt
CCOC(=O)c1c(NC(=O)c2ccccc2N(C)S(=O)(=O)c2ccccc2)sc2c1CCCC2	0	5	-118	29	-16
CCOc1ccc2[nH]c3c(N4CCc5ccccc5C4)ncnc3c2c1	nt	44*	-31	-52	-6
O=C(CSc1nc2ccc(Cl)cc2[nH]1)N1CCOCC1	nt	8	nt	-17	nt
O=C(NCCC1=CCCCC1)c1ccc2c(c1)N(Cc1ccccc1)C(=O)CS2	1	9	60*	0	-10
Cn1cccc1C(=O)OCC(=O)N1c2ccccc2NC(=O)C1(C)C	-2	18	23	-5	-2
CC(C)(C)NC(=O)COC(=O)CCC(=O)c1ccc(F)cc1	0	89*	17	-8	0
CCn1c(=O)c(C(=O)NCc2cccnc2)c(O)c2ccccc21	2	11	-24	65*	-20
O=C(c1ccccc1F)[C@H]1CCCN(C(=O)c2cc(C3CC3)[nH]n2)C1	nt	9	nt	-31	nt
Cc1nc(SCC(=O)Nc2ccc(F)cc2)nc2c1CCCC2	nt	54*	nt	-82	nt
O=C(O)[C@H](Cc1ccc(O)c([N+](=O)[O-])c1)N1C(=O)c2ccccc2C1=O	nt	51*	nt	10	nt
CNC(=S)NCCc1ccccc1	nt	6	-25	17	-16
Cc1c(Cl)sn(-c2ccc(Cl)cc2)c1=O	2	117*	-27	-59	-14
CC1CCCCN1c1nc(-c2ccncc2)nc2ccccc12 (stereo not drawn)	-2	22	-20	65*	2
CCOC1(OCC)C(c2ccc(Cl)cc2)C(C#N)(C#N)C1(OCC)OCC (stereo not drawn)	1	nt	7	33	-6
O=C(NCCN1CCOCC1)c1ccc2c(c1)N(Cc1ccccc1)C(=O)CS2	-1	4	0	1	-19
CC(C)c1nc2sc3c(NCc4ccccc4)ncnc3c2c2c1COC(C)(C)C2	-5	7	-47	38	-11
CCOc1ccc(S(=O)(=O)Nc2nc3ccccc3nc2N2CCN(C)CC2)cc1	-10	17	-28	3	3
Cn1c(=O)c(C(=O)CSc2ccccc2)c(N)n(Cc2ccccc2)c1=O	14*	10	-14	-30	-18
O=C(NCc1ccco1)c1cccc(Nc2nc3ccc(Br)cc3[nH]2)c1	-1	19	82*	-5	9
COC(=O)c1ccccc1Nc1ccccc1	-11	9	3	64*	-26
SMILES	Efa HMGR inh	EP2 antag	Calpain2 inh	EP2 mod	Furin inhibitor
CN1CCN(c2ccccc2NC(=O)c2ccc(OCc3ccccc3)cc2)CC1	-7	20	1	-1	-15
Cc1cc2c(o1)c1cnn(CC(=O)NCc3cccnc3)c(=O)c1n2C(C)C	nt	nt	nt	-23	nt
CCN(C(=O)Cn1cc(C(F)(F)F)ccc1=O)c1c(N)n(Cc2ccccc2)c(=O)[nH]c1=O	16*	10	-7	7	-31
CC(=O)c1c(C)[nH]c(C(=O)OCc2cccc(Cl)c2)c1C	-2	2	54*	-55	-6
O=C1CC(C(=O)Nc2cccc(Cl)c2)n2ncnc2N1 (stereo not drawn)	12*	5	-4	26	-33
O=c1c2ccccc2c(-c2ccc(Cl)cc2)nn1-c1ccccc1	-2	5	3	63*	-13
O=c1[nH]c(-c2ccc(O)cc2)nc2scc(-c3cccs3)c12	nt	22	-40	-26	-11
CCCC(c1nnnn1C1CCCC1)N1CCC(C(N)=O)CC1 (stereo not drawn)	nt	9	nt	15	nt
O=C(N1CCCC1)N1CCCC(c2ncncc2-c2ccncc2)C1 (stereo not drawn)	nt	nt	nt	-28	nt
Cc1occc1-c1nnc(SCC(=O)N2CCCCC2)o1	13*	7	4	16	-25
CCc1cccc(NC(=O)c2cc3sccc3n2C)c1	nt	12	nt	-88	nt
CCOc1ccc2[nH]c(=O)c(CN(Cc3ccccc3)C(CC)c3nnnn3C3CCCC3)cc2c1 (stereo not drawn)	nt	20	nt	62*	nt
CCOc1ccc(-n2c(=O)c3c4c(sc3n(CC(=O)NCCCOC)c2=O)CCCCC4)cc1	-2	6	-24	16	-11
CC(C)(C)NC(=O)C(c1ccncc1)N(C(=O)c1csnn1)c1cccc2c1CCCC2 (stereo not drawn)	nt	9	nt	-3	nt
Cn1c2c(c(=O)n(C)c1=O)C(CC(=O)Nc1ccccc1F)C(=O)N2 (stereo not drawn)	nt	10	8	20	-8
CC(C)(C)c1ccc(NS(=O)(=O)c2ccc(N)cc2)cc1	nt	13	-10	-33	-15
Cc1ccc(NC(=O)C(=O)NNC(=O)c2cccs2)cc1	10*	16	-23	2	-39
Cc1ccc(S(=O)(=O)/N=C2/C=C(Sc3ncn[nH]3)C(=O)c3ccccc32)c(C)c1	13*	54*	28	-61	-20
Cc1cc(=O)[nH]c(SCC(=O)OCCOc2ccccc2)n1	nt	12	nt	4	nt
COc1ccc(N2CCN(C(=O)C3CCC(Cn4c(=S)[nH]c5ccccc5c4=O)CC3)CC2)cc1 (stereo not drawn)	22*	8	-143	13	-13
O=C1c2ccsc2SCCN1Cc1ccccc1Cl	-6	11	2	43	-20
CN1[C@@H](c2ccccc2)CC(=NO)C[C@H]1c1ccccc1	nt	42*	nt	39	nt
Cc1cccc(S(=O)(=O)N2CCC(CO)(Cc3ccccc3)CC2)c1	-1	12	-1	-74	-16
O=c1c2ccccc2nc(-c2ccc(Br)cc2)n1Cc1ccccc1	-1	9	26	63*	-13
Cc1cc(NC(=O)C2CCCN2C(=O)Nc2c(C)cccc2C)ccc1-n1cnnn1 (stereo not drawn)	12*	3	-10	21	-22
CCCCNC(=S)NCc1ccc2[nH]c3c(c2c1)CCCC3	-1	11	63*	-18	-27
CCOc1ccc2[nH]c(=O)c(CN(Cc3cccs3)C(CC)c3nnnn3C3CCCC3)cc2c1 (stereo not drawn)	nt	6	nt	62*	nt
CCc1ccc2c(c1)C1(SC(NC(C)=O)=NN1C(C)=O)C(=O)N2CC(=O)OC (stereo not drawn)	nt	9	nt	11	nt

Assay outcomes: PubChem, several laboratories
